# From PubChem BioAssay (NCI)
# Where “and” joins values, the source holds several entries; their conditions need not be identical. Equal entries are not always repeated. Compounds without any hit were thinned out: in the full panel of roughly 83,000, 20% have a hit.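 96-well plates, one dose, 48 hours. Percent growth reported; active if below 10.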 Calls of active or inactive are those of the source.
# Tested on: HL-60(TB) leukemia
# Experiment: NCI-60 one-dose screen, 48 h (100 = growth as untreated, 0 = no growth, -100 = all killed)
# Conditions: 10 µM unless noted
row,Structure (SMILES),growth
1,COc1ccc(C(O)c2cc3c(N)c(C(=O)Nc4ccc(Cl)cc4)sc3nc2C)cc1 (stereo unspecified),-50.1% (active)
2,O=C(NNc1nccc(Nc2ccc(S(=O)(=O)Nc3ccncc3)cc2)n1)c1ccccc1,119% (inactive)
3,N#CCCN(CCO)c1ccccc1,89.9% (inactive)
4,NN1C(=O)CSC1=S,126% (inactive)
5,CCSc1nc(NC)c2cc(-c3ccc(C(F)(F)F)cc3)ccc2n1,98.3% (inactive)
6,COc1c(/C(C)=N/N=c2sc(C(C)=O)nn2-c2ccc(Cl)cc2)c(Oc2ccccc2)c(OC)c2occc12,102% (inactive) and 104% (inactive)
7,Cc1ccc2c(C(C[N+](=O)[O-])c3ccccc3F)c(-c3ccccc3)[nH]c2c1 (stereo unspecified),27.3% (inactive)
8,CN(C)c1ccc(/C=C\C(=O)c2ccccc2)cc1,76.6% (inactive) and 81.7% (inactive) and 75.5% (inactive)
9,O=[N+]([O-])c1ccc2[nH]cc(-c3c4ccccc4cc4[nH]c5ccc([N+](=O)[O-])cc5c34)c2c1,11.7% (inactive)
10,Cc1ccc(/C=C2\CN(C(=O)OC(C)(C)C)C/C(=C\c3ccc(C)cc3)C2=O)cc1,41.9% (inactive)
11,Cc1nc2ccccc2c(/C=C/c2ccc(Cl)cc2)c1C(=O)/C=C/c1ccc(Cl)cc1,-34.6% (active)
12,CN1CCN(c2ccc3nc(-c4c(N)c5c(F)cccc5[nH]c4=O)[nH]c3c2)CC1,12.9% (inactive) and 3.6% (active)
13,CCCCCCCCCCCC(=O)NCCCN(C)C,83.7% (inactive)
14,CCOC(=O)C12CCCC1=CC(=O)CC2 (stereo unspecified),100% (inactive)
15,N#CSCC(=O)c1ccc(Cl)cc1,73.4% (inactive)
16,C=C(C)[C@@H]1CC[C@]2(C(=O)O)CC[C@]3(C)[C@H](CC[C@@H]4[C@@]5(C)C[C@@H](Cc6cn(CCO[C@@H]7O[C@H](COC(C)=O)[C@H](OC(C)=O)[C@H](OC(C)=O)[C@H]7OC(C)=O)nn6)[C@H](O)C(C)(C)[C@@H]5CC[C@]43C)[C@@H]12,37.9% (inactive)
17,Cc1cc(NC(=O)CSCC(=O)O)no1,88.9% (inactive)
18,COc1ccc2nc(C)cc(Nc3ccc(Cl)cc3)c2c1,95.6% (inactive)

row,Structure (SMILES),growth
1,CCOC(=O)C1=C(N)Oc2c(sc3c(C)cccc23)C1c1ccc(OC)cc1 (stereo unspecified),1.54% (active)
2,O=C(Nc1ccc(N2CCNCC2)cc1)c1[nH]ncc1Nc1cc(C2CC2)ncn1,67.9% (inactive)
3,Nc1cc(-c2nc3sccn3c2-c2ccnc(NCCCNS(=O)(=O)c3ccc(F)cc3)n2)ccc1F,63.6% (inactive)
4,CCOc1cccc(Nc2nc(N)nc3[nH]c4ccc(O)cc4c23)c1,53% (inactive)
5,C=CCSc1nc2ccccc2cc1/C=N/O,92.1% (inactive)
6,COc1cc2nc(-c3ccc(C(F)(F)F)cc3)cc(OCCN3CCC(O)CC3)c2cc1OC,68.6% (inactive)
7,Oc1c(Cl)cc(Cl)cc1Sc1cc(Cl)cc(Cl)c1O,28% (inactive) and -16.5% (active) and 52.9% (inactive)
8,COc1cc(-c2nc(SC(C)C)nc(Nc3cccc(C)c3)c2C#N)cc(OC)c1OC,98.3% (inactive)
9,COc1ccc(-c2nc(N)ncc2Oc2ccccc2OC)c(O)c1,-21.8% (active)
10,CS(=O)(=O)c1ccc(-c2nc3cc(Cl)ccc3n2CC(=O)NO)cc1,91.9% (inactive)
11,CCN(CC)CCCC(C)Nc1ccnc2cc(Oc3ccccc3)ccc12 (stereo unspecified),69% (inactive) and 97.8% (inactive)
12,C=C1C(=O)O[C@H]2[C@H]1CC/C(COC(=O)CCC(=O)OC/C1=C/CC[C@@]3(C)O[C@H]3[C@H]3OC(=O)C(=C)[C@@H]3CC1)=C\CC[C@@]1(C)O[C@@H]21,-41.9% (active)
13,O=C(/C=C/c1ccco1)Nc1ncc(Cc2cccc(C(F)(F)F)c2)s1,-53.6% (active)
14,Brc1ccc2c(c1)CN(C1CCCCC1)CO2,106% (inactive)
15,Cc1ccc(C2C3CC4CCCCC4N3[C@@]3(C(=O)Nc4cc(Cl)ccc43)C2C(=O)c2nc3ccccc3[nH]2)cc1 (stereo partly specified),1.4% (active)
16,Cc1ccc(C(C(N)=O)C(C(N)=O)c2ccccc2)cc1 (stereo unspecified),84.7% (inactive)
17,O=c1c(/C=C/c2ccco2)nnc(SCCN2CCOCC2)n1/N=C/c1ccc([N+](=O)[O-])cc1,87.9% (inactive)
18,c1cnc2[nH]cc(-c3csc(-c4cn(CCCN5CCOCC5)c5ccccc45)n3)c2c1,35.8% (inactive)
